Assay results published in article PMC7819943, “Rice protein-binding microarrays: a tool to detect cis-acting elements near promoter regions in rice”.
The full ranking holds about 68,000 sequences; the median of “fluorescence intensity (a.u.)” is about 9,100, and the highest 2% start at about 16,000. The sample holds the highest values, similar sequences and a random draw of the others, so the mix is not that of the screen.

biological target: OsWRKY34 (Oryza sativa, UniProt Q0JBA9 1-250); assay: protein-binding microarray (RPBM); PBS, 2% BSA, 51.3 ng/ul salmon testes DNA, 50 uM zinc acetate, 200 nM TF, 25 C, 1 h; high values mean tight binding; conditions: protein: recombinant; tags: N-terminal polyhistidine and DsRed monomer fusion (pET32a); label: CyDye5-dUTP incorporated in the synthesized complementary strand; 3' TTTTT single-stranded linker to array surface; dsDNA, one strand shown
Sequence (Q0JBA9 entry or part of it): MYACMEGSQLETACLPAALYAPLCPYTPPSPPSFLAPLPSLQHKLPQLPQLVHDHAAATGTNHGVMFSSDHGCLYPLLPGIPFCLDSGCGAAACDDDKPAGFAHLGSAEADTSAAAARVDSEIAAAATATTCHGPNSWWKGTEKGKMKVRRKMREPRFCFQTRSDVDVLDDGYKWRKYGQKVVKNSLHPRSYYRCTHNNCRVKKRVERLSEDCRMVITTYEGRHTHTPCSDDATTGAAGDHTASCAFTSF
Method in brief: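 Binding signal is defined as the fluorescence intensity of each feature in arbitrary units, read on an Axon 4000B scanner. Transcription factors with N-terminal polyhistidine and DsRed fusions came from E. coli BL21-CodonPlus and were purified on Ni–NTA. They were incubated at 200 nM for 1 h at 25 °C on a custom Agilent array that had been made double-stranded with Cy5-dUTP, with 50 µM zinc acetate present, and the array was washed.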

Sequence	binding signal
ATATATATATATATATATATATATATATATATAGGGACAGCGGAGTCACCTAGTGCAG	9530 fluorescence intensity (a.u.)
TCAGCAATCTCTCTTTCTACTAGGGTCTCTTCTACCAGCGCGGAGTCACCTAGTGCAG	8070 fluorescence intensity (a.u.)
AATCACCATCATCGCTGTTTGGGAGGGTCTGCCTGGCTTACGGAGTCACCTAGTGCAG	13100 fluorescence intensity (a.u.)
GGCGCCGGGGTGGGGTGGTGCTGGAGCCACCGGAGGAGCGCGGAGTCACCTAGTGCAG	9730 fluorescence intensity (a.u.)
TGTGATTTGCACCGCATACTTTCCCCGACAATAGATCATCCGGAGTCACCTAGTGCAG	8850 fluorescence intensity (a.u.)
ATATTCTCATTTTCAGTCTGTTGCACTAATTTTGCTATTTCGGAGTCACCTAGTGCAG	12800 fluorescence intensity (a.u.)
AGATTCGTGTAGACCCATTGTCTGGCAGCGGCGATCGTCCCGGAGTCACCTAGTGCAG	8040 fluorescence intensity (a.u.)
CACTAATTGATCAATTGCACAACAAATTGCTTGAATAACGCGGAGTCACCTAGTGCAG	65500 fluorescence intensity (a.u.)
GTTTTACATTTGTCCTAAATCAAACATATCTATCTTTGACCGGAGTCACCTAGTGCAG	8180 fluorescence intensity (a.u.)
TCTTCGGCCTCTCCGCCTCCGCCATTGACAGCGTTGACCACGGAGTCACCTAGTGCAG	18300 fluorescence intensity (a.u.)
TGATTTTTTGACAAACATTTGACCTTTCGTCTTATTTAAACGGAGTCACCTAGTGCAG	8620 fluorescence intensity (a.u.)
TTATCAAAAGTACTTTTTAAGTATGACTTCTCCGTTTTTACGGAGTCACCTAGTGCAG	8280 fluorescence intensity (a.u.)
ATACCGCCTATTTGCCACTCGTTTTTCTTCTCTTGGGCCGCGGAGTCACCTAGTGCAG	18700 fluorescence intensity (a.u.)
GACTCGGCGGCCTCTGCTCCTCCGCTCGTTCCTCTCCCGACGGAGTCACCTAGTGCAG	11100 fluorescence intensity (a.u.)
CACCATCCCAAAATATTTGACGCCGTTGACTTTTTTAAAACGGAGTCACCTAGTGCAG	14000 fluorescence intensity (a.u.)
ATCGGTGGTGGTGGTGGTGGTGGCCATGAGTCTCGTTTGACGGAGTCACCTAGTGCAG	27500 fluorescence intensity (a.u.)
TTTTTGTTTTCTCAATTCGCGAATTTAATGCTTTTGTGTACGGAGTCACCTAGTGCAG	9750 fluorescence intensity (a.u.)
GTTTTTTTTTTTTGGCGCAGGGAGTGGTGGCGTGGTGTGTCGGAGTCACCTAGTGCAG	8170 fluorescence intensity (a.u.)
CTAAATGTTTGACGCCGTTGACTTTTTAAATATGTTTGACCGGAGTCACCTAGTGCAG	32300 fluorescence intensity (a.u.)
GTGCCTAACAATCTGCTGCTTTTTACCCGCCAAGTATCTTCGGAGTCACCTAGTGCAG	8180 fluorescence intensity (a.u.)
GGTTGAGGCTGTTTTCCGATCGTTCCGACCGTTTTCATCCCGGAGTCACCTAGTGCAG	8700 fluorescence intensity (a.u.)
AGTTTTTTTTTCAGCTTTTTGGTTTCTTTTGCTGTTGTTTCGGAGTCACCTAGTGCAG	10300 fluorescence intensity (a.u.)

Sequence	binding signal
GGGAGTGTGGAGGTGTTGTGCTGCGGCGTGGGTGTGTTGGCGGAGTCACCTAGTGCAG	8640 fluorescence intensity (a.u.)
ATATACTCCCTCCTTCCCTAAATGTTTGACGCCGTTGACTCGGAGTCACCTAGTGCAG	11400 fluorescence intensity (a.u.)
ACGTTATTTATTGTTTTAGGTTCAATCTACGAGTTTCTTTCGGAGTCACCTAGTGCAG	10700 fluorescence intensity (a.u.)
TTGACTGGGTTTTTCTTTTTTTTTTCTGTTTTGTTGTTTGCGGAGTCACCTAGTGCAG	10100 fluorescence intensity (a.u.)
GACGGCGACCGAAGGGGACAAGGAGGCGGGGCGGGGCGGCCGGAGTCACCTAGTGCAG	14000 fluorescence intensity (a.u.)
ACTCTCTCCGTATTCGTATTTTAATGTATGACGCCGTTGACGGAGTCACCTAGTGCAG	8550 fluorescence intensity (a.u.)
CTATGGTTTGGTTTGAATTTTACTGTTGTATGCTGTTCCCCGGAGTCACCTAGTGCAG	8660 fluorescence intensity (a.u.)
TTCTTTGGATTTGATTGGTGCCGCCTTTTTTCGCTATTGACGGAGTCACCTAGTGCAG	15600 fluorescence intensity (a.u.)
CACACACACCGATCTTTTCATTCATTCTTTTCTTTCTTTTCGGAGTCACCTAGTGCAG	18700 fluorescence intensity (a.u.)
AACGGTTCTTCTGGTCATTTCCAATTCGCCATCCGTCTGTCGGAGTCACCTAGTGCAG	8930 fluorescence intensity (a.u.)
GGGTTTTGGAGTGGTGGTGGTGGAGGATTGGAGTTGGGGTCGGAGTCACCTAGTGCAG	11600 fluorescence intensity (a.u.)
GGCCATAGCGTGTATTGTTGTGTTTGTGTGTAAAATTTTTCGGAGTCACCTAGTGCAG	11300 fluorescence intensity (a.u.)
TAGGGTTTGGTTGGGTTTTTGGGTGTTTTCAGACGGAGAGCGGAGTCACCTAGTGCAG	12800 fluorescence intensity (a.u.)
AGTTTTGGGGTGAATTCAATTGAGGTTGCTACAGTTTAATCGGAGTCACCTAGTGCAG	8760 fluorescence intensity (a.u.)
CTAGCCCGTTAACATTACTGTTCATCTCCCTATCCGTCTCCGGAGTCACCTAGTGCAG	9570 fluorescence intensity (a.u.)
GAGGTGACGCTGCCGCCGGCGGTGGGCGGAGTGGGAGGGGCGGAGTCACCTAGTGCAG	8390 fluorescence intensity (a.u.)
GCACCCCTGTTTTCTCAGCGATCATGGCTGTAATACTGAACGGAGTCACCTAGTGCAG	8070 fluorescence intensity (a.u.)
GTTCAGTCACTCGCACGCTCGCTCGATCACCCGGCCGCCGCGGAGTCACCTAGTGCAG	10200 fluorescence intensity (a.u.)
CTATGATTGGTCAAGTGCTGTTGCTATTTCTCTGCTGATACGGAGTCACCTAGTGCAG	10200 fluorescence intensity (a.u.)
ATTGTTTGTCCCGTCCCTACATCACGCCAAAAGTCACAACCGGAGTCACCTAGTGCAG	11800 fluorescence intensity (a.u.)
GTGACCCAACATTCAGATTCATCTTTTTTTTTCACCTTCTCGGAGTCACCTAGTGCAG	11300 fluorescence intensity (a.u.)
GAGGTCTACTGTTATTGGGGATTCTTTTTGGGTGGGGTGGCGGAGTCACCTAGTGCAG	31300 fluorescence intensity (a.u.)
